# Screening data from PubChem.
# HPGD inh: inhibitors of human 15-hydroxyprostaglandin dehydrogenase (HPGD) | P15428 | purified HPGD, NADH fluorescence kinetic, PGE2 substrate | Potency, µM, inactives show at the top dose activity change, negative = inhibition, usual class: inhibitors | actives 4.3% (n = 150,000) | AID 894; active = well fitted inhibition curve with a large enough effect, not every such curve was filed as active; inconclusive = small, poorly fitted or top-dose-only effect, or another doubt; inactive = no such curve, though single readings can be large or run the other way; also: % is scaled to controls: 0 for no effect and ±100 for the full control effect
#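 20 nM HPGD preincubated 15 min at room temperature with compound in 50 mM Tris-HCl pH 8, 0.01% Tween 20. Started with 1 mM NAD+ and 30 uM prostaglandin E2; NADH fluorescence (360/450 nm) read 5 times over 30-s intervals, last minus first.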
# ALDH1A1 block: blocks purified human ALDH1A1 activity | P00352 | Potency, µM (highest dose often 75.3 µM), for inactives: top-dose activity, negative = inhibition, actives largely listed as inhibitors | actives 7.3% (n = 220,000) | AID 1030 | Purified ALDH1A1, NADH fluorescence, propionaldehyde substrate; active = well fitted inhibition curve with a large enough effect, not every such curve was filed as active; inconclusive = small, poorly fitted or top-dose-only effect, or another doubt; inactive = no such curve, though single readings can be large or run the other way;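 also: plate controls were no enzyme wells and a reference inhibitor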
# Target sequence (P00352 whole entry, looked up): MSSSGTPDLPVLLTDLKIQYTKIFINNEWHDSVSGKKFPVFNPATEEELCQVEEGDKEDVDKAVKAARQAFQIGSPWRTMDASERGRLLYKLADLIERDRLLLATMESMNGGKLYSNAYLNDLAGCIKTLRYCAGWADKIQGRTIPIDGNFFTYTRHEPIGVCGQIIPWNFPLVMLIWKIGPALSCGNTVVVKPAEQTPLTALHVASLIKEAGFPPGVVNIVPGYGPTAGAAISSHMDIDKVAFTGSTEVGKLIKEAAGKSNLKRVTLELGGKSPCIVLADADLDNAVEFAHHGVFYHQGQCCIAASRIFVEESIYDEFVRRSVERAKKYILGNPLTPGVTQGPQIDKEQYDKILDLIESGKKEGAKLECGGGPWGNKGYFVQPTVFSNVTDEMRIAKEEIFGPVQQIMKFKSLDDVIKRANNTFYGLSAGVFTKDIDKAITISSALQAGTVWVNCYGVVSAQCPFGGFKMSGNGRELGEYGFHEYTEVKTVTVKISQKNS
# Lamin A splicing: LMNA splicing modulation. HeLa LMNA splicing GFP/RFP minigene ratio, 48 h. Potency, µM (highest dose often 46.1 µM), inactives show at the highest dose ratio change, negative = inhibition, hits mostly inhibitors. actives 0.01% (n = 200,000). AID 1487; active = well fitted inhibition curve with a large enough effect in the signal ratio, with a control signal flat, not every such curve was filed as active; inconclusive = small, poorly fitted or top-dose-only effect, or effect the other way, or a change in a side signal; the % refers to the signal ratio; also: % is scaled to controls: 0 for no effect and ±100 for the full control effect
#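 S3 HeLa cells stably expressing lamin A-EGFP splicing minigene plus DsRed2, 600 cells/well, 48 h compound exposure at 37C. Laser-scanning cytometry; analysed as GFP (500-530 nm)/RFP (575-640 nm) total intensity ratio; 0.5% DMSO vehicle.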
# HTT ATP protect: Huntington cell model cytoprotection by ATP luminescence; AID 1471; Potency, µM (doses to about 56.4 µM), without a hit: cytoprotection (ATP increase), most hits filed as activators; actives 0.14% (n = 230,000); PC12 HTT-Q103 induced, cytoprotection, ATP luminescence, 40 h; also: % of control where 0% means no effect; nearly all actives have a fitted effect of over 45% in size
#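 Compounds added alongside 100 nM tebufenozide, which induces toxic Q103 huntingtin exon 1-GFP in stable PC12 cells; surviving cells quantified by luminescent ATP measurement. Medium: phenol red-free DMEM, 5% equine and 5% calf serum.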
# HttQ103 aggreg: reduces HttQ103-GFP aggregates in PC12 cells; AID 1688; PC12 HttQ103-GFP aggregates, Acumen cytometry, 40 h; actives 1.1% (n = 220,000); Potency, µM (series often up to 46.1 µM), for the others: at the top dose activity change, negative = inhibition, most hits filed as inhibitors; also: % is scaled to controls: 0 for no effect and ±100 for the full control effect; nearly all actives have a fitted effect of over 60% in size
#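 Quantitative HTS on tebufenozide-induced (100 nM) PC12 cells stably expressing polyQ103 Huntingtin exon 1–GFP. Reduction of bright GFP aggregates, detected by laser scanning cytometry after lysis, identified actives across the titration.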
# * = called active by the depositor; ? = inconclusive; . = no result shown; [ ] = another dose, or the depositor's remark. Most compounds without a hit are left out; they make up all but 8.8% or so of the library. Unless noted, calls follow the shape of the dose curve; as a rule, active = well fitted curve in the direction sought with a large enough effect; inconclusive = small, poorly fitted or top-dose-only effect, or another doubt; inactive = no such curve, though single readings can be large; an effect the other way counts as inactive or inconclusive. Potency is read from the fitted curve at half-maximal effect.
SMILES,HPGD inh,ALDH1A1 block,Lamin A splicing,HTT ATP protect,HttQ103 aggreg
CCOC(=O)c1sc2nc(CN3CCCCC3)nc(Cl)c2c1C,.,?,-6%[46 µM],19%[10 µM],17%
COc1ccc(S(=O)(=O)NCCc2csc(-c3ccc(F)cc3)n2)cc1,.,.,-8%[46 µM],.,.
CCN(CC)S(=O)(=O)c1ccc(N2CCOCC2)c(NC(=O)c2ccccc2F)c1,.,?,.,-25%[10 µM],9%[9.22 µM]
COc1cc(OC)c(C(=O)NCc2cccnc2)cc1OC,.,-4%,5%[46 µM],-44%,-6%
Cc1ccc(S(=O)(=O)/N=C2\SC(CC(=O)Nc3ccc(F)cc3)C(=O)N2c2ccccc2)cc1 (configuration not stated),-20%,5.6µM*,1%,-6%[10 µM],-3%
CCN(CC)CCn1c(-c2ccccc2)nc2c(NC3CCCCC3)nc(C)nc21,-29%,?,.,-16%,.
COc1ccc(-n2c(CNC(=O)c3ccc(S(=O)(=O)N4CCCC4)cc3)n[nH]c2=S)cc1,-7%,10µM*,5%,9%,5%
COc1ccccc1C(=O)Nc1c(C(=O)N2CCN(c3ccccc3F)CC2)oc2ccccc12,.,.,-17%[46 µM],.,.
O=C(O)C1C2C=CC(C2)C1C(=O)Nc1ccc(C(=O)N2CCCCC2)cc1 (configuration not stated),1.3µM*,?,1%,-8%,-5%
O=C(CS(=O)(=O)c1cccc2nsnc12)N1CCN(c2ccccc2F)CC1,.,.,7%[46 µM],.,.
CCCN(Cc1ccccc1)C(=S)Nc1ccc(OCC)cc1,.,-7%,?,-17%[10 µM],4%
Cc1cccc(-c2nnc(SCC(=O)N3c4ccccc4CCc4ccccc43)n2C)c1,-3%,11µM*,-15%,13%[10 µM],11%
O=C(Oc1oc(-c2ccco2)nc1C=Nc1ccccc1)c1ccco1,2µM*,?,11%,7%[1.9 µM],8%
CCn1ncc(NC(=O)Nc2cccc(C(F)(F)F)c2)c1C(N)=O,-6%,5%,6%,8%[0.074 µM],-20%
Cc1cccc(CNc2ccnc(-c3ccccc3Cl)n2)c1,.,-1%,?,-10%,.
CC1(C)CC(=O)C(N=Nc2ccc(F)cc2)=C(O)C1,.,.,.,-6%[10 µM],-31%[9.22 µM]
CNc1cccccc1=S,28µM*,10µM*,5%,-12%,18%
CCc1nc(NCCN2CCOCC2)c2oc3ccccc3c2n1,-16%,0.89µM*,6%,-20%[0.074 µM],-5%
CCOC(=O)COc1ccc(Br)cc1/C=C/c1[nH]c(=O)[nH]c(=O)c1[N+](=O)[O-],.,?,248%[46 µM],-12%,?
COc1ccc(-c2csc(Nc3cccnc3)n2)cc1,-22%,28µM*,?,-40%,14%
O=C1/C(=C/c2cccs2)NC(=S)N1C1CC1,16µM*,?,2%,.,-3%
O=C1C(Nc2ccccc2)=C/C(=N/S(=O)(=O)c2cccs2)c2ccccc21,-11%,?,?,-94%[10 µM],6.3µM*
CCCCNC(=O)CC1Nc2ccccc2NC1=O (configuration not stated),-26%,?,-16%,14%[10 µM],-7%
CC(=O)CSCc1ccccn1,-7%,3.5µM*,.,19%[10 µM],.
N#Cc1cc([N+](=O)[O-])ccc1NCCN1CCOCC1,.,-2%,-6%[46 µM],8%[10 µM],7%
SMILES,HPGD inh,ALDH1A1 block,Lamin A splicing,HTT ATP protect,HttQ103 aggreg
O=C(Nc1ccc2c(c1)OCO2)c1ccc(Br)c(S(=O)(=O)N2CCCC2)c1,-15%,?,?,-7%,13µM*
O=C(Nc1cc(S(=O)(=O)Nc2ccc(Cl)cc2)ccc1O)c1ccc(S(=O)(=O)N2CCCCCC2)cc1,.,3.2µM*,.,-9%[10 µM],1%
Cc1cc(O)c(/C=N/Nc2ccccc2Cl)c(=O)o1,-20%,10µM*,13%,-13%,13%
CC(=O)OC1CC(OC(C)=O)[C@]2(C)C(CC(OC(C)=O)[C@]3(C)C2CC[C@@]2(C)C(c4ccoc4)OC(=O)C4O[C@]432)C1(C)C (some centres not stated),7%,0%,.,-34%,.
O=C(CSc1ncnc2c1cnn2Cc1ccccc1)Nc1ccc2c(c1)OCCO2,0%,13µM*,-19%,-4%[0.074 µM],-2%
CC1(C)CC(=O)C(N=Nc2ccc3ncsc3c2)=C(O)C1,-23%,4.5µM*,12%,1%,17%
Cc1cccc(CNS(=O)(=O)c2ccc(-c3coc(C)n3)cc2)c1,.,.,4%[46 µM],.,.
CCN(CC)S(=O)(=O)c1ccc(C(=O)Nc2ccc(OCC(=O)N3CCOCC3)cc2)cc1,-5%,?,16%,-25%,-7%
